# Test results taken from PubChem BioAssay (NCATS).
# Records with an inconclusive call do not appear. Where a call stands in place of a potency, no number is given. Activity calls are given as the source filed them. Calls come from the whole dose curve; as a rule, active = well fitted inhibition curve with a large enough effect; inconclusive = small, poorly fitted or top-dose-only effect; inactive = no such curve, though single readings can be large or run the other way.
# Tests used:
# [1] = system: Zika virus NS2B-NS3 protease (unlinked complex); experiment: Primary screen GU Rhodamine qHTS for Zika virus inhibitors: Unlinked NS2B-NS3 protease assay (AID 1347159); settings: Recombinant ZIKV NS2B-NS3 protease, Rhodamine110 substrate fluorescence; series mostly up to 107 µM; note: nearly all actives have a fitted effect of over 60% in size
# Procedure, shortened: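 Percent inhibition derives from the 15-min fluorescence change (ex 480, em 540 nm), normalized to no-enzyme and no-inhibitor wells. Reactions contained 25 nM NS2B-NS3 complex and 1.5 microM substrate in 10 mM Tris-HCl pH 8.0.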
# [2] = system: Zika virus NS2B-NS3 protease (linked construct); experiment: Primary screen NINDS Rhodamine qHTS for Zika virus inhibitors (AID 1347160); settings: purified NS2B-NS3 protease, Rhodamine110 substrate fluorescence; series mostly up to 57.1 µM; note: nearly all actives have a fitted effect of over 55% in size
# Procedure, shortened: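 In 10 mM Tris-HCl pH 8.0 containing 0.01% Tween 20, linked NS2B-NS3 protease (25 nM final) is exposed to test compounds for 15 min. Cleavage of 1.5 microM Rhodamine110 substrate is tracked by fluorescence over 15 min.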
SMILES,Potency [1],Potency [2],"activity change, negative = inhibition [1]","activity change, negative = inhibition [2]"
C=C1C[C@@]23CCC4[C@@](C)(CCC[C@@]4(C)C(=O)OC)C2CC[C@@H]1C3 (some centres undefined),inactive,inactive,,
CC(=O)O[C@@H]1[C@H](O)[C@@H](O[C@@H]2O[C@@H](C)[C@H](O[C@@H]3OC[C@@H](O)[C@H](O[C@@H]4OC[C@@H](O)[C@H](O)[C@H]4O)[C@H]3O)[C@@H](O[C@@H]3O[C@H](CO)[C@@H](O)[C@H](O)[C@H]3O)[C@H]2O)[C@H](OC(=O)[C@]23CCC(C)(C)C[C@H]2C2=CCC4[C@@]5(C)CC[C@H](O[C@@H]6O[C@H](C(=O)O)[C@@H](O)[C@H](O[C@@H]7OC[C@@H](O)[C@H](O)[C@H]7O)[C@H]6O[C@@H]6O[C@H](CO)[C@H](O)[C@H](O)[C@H]6O)[C@@](C)(C=O)C5CC[C@@]4(C)[C@]2(C)CC3)O[C@@H]1C (some centres undefined),,,-1.88% [at 19.1 µM] (inactive),7.65% [at 10.7 µM] (inactive)
CCC(C)C(=O)OC1CC(C)C=C2C=CC(C)C(CCC(O)CC(O)CC(=O)O)C21 (centres undefined),inactive,inactive,,
C[C@]1(CO)CCC[C@]2(C)C3=C(CCC12)COC3 (some centres undefined),inactive,inactive,,
C[C@@H](Oc1cc(-n2cnc3ccc(OC4CCN(C)CC4)cc32)sc1C(N)=O)c1ccccc1C(F)(F)F,inactive,inactive,,
CCOc1ccc2nc(SCCN3CCOCC3)[nH]c2c1,inactive,inactive,,
O=C(O[C@H]1[C@@H]2C[C@@H]3OC[C@](O)([C@@H]1Cl)[C@H]2C(O[C@@H]1O[C@H](CO)[C@@H](O)[C@H](O)[C@H]1O)O3)c1ccc(O)c(O)c1 (some centres undefined),inactive,inactive,,
